# Experimental data from PubChem BioAssay (NCATS).
# The source made the active and inactive calls. The rule behind the calls is not given here.
# Tested on: HIV-1 nucleocapsid protein NCp7 (binding to TG oligonucleotide)
# Assay: HIV Nucleocapsid (AID 346);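 note: potency is for inhibitors that block NC binding and lower polarization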
# Conditions: HIV-1 NC / fluorescein-TGTGTGTG probe, fluorescence polarization
# How it was run: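 Inhibition of nucleocapsid binding to single-stranded 5'-TGTGTGTG probe (10 nM) was measured by fluorescence polarization after 1 hr at room temperature with 100 nM protein under high-salt, zinc-containing, reducing conditions.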
# Potency is the fitted concentration of half-maximal effect.
row,SMILES,Potency
1,CCNc1ncc2nc(-c3cc(F)cc(F)c3)c(=O)n(C)c2n1,> 20 µM (inactive)
2,COc1cccc(Cn2c(=O)c(-c3cccc(C#N)c3)nc3cnc(N4CCN(C)CC4)nc32)c1,> 20 µM (inactive)
3,c1ccc(CNc2cc(-c3ccoc3)ncn2)cc1,> 20 µM (inactive)
4,COCCn1c(=O)c(-c2cn(C)c3ccccc23)nc2cncnc21,11.9 µM (inactive)
5,Cn1cc(-c2nc3cncnc3n(CCN)c2=O)c2ccccc21,> 20 µM (inactive)
6,CC(=O)N1CCC[C@@]2(CCN(Cc3cc(C(F)(F)F)cc(C(F)(F)F)c3)C2)C1,> 20 µM (inactive)
7,CS(=O)(=O)N1CCC2(CCN(C(c3ccccc3)c3ccccc3)CC2)CC1,> 20 µM (inactive)
8,CCNc1ncc2nc(-c3ccc(OC)cc3)c(=O)n(-c3ccc(OC)cc3)c2n1,> 4 µM (inactive)
9,CN1CC[C@@]2(CCCN(C(=O)c3cccn3C)C2)C1,> 20 µM (inactive)
10,O=c1c(-c2ccccc2)nc2cncnc2n1Cc1ccc(F)cc1,> 20 µM (inactive)
11,CC(=O)N1CCC2(CCCN(Cc3nccs3)C2)CC1,> 20 µM (inactive)
12,CN(C)C(=O)c1ccc(-c2ccc3ncnc(NC4CCNCC4)c3c2)cc1,> 20 µM (inactive)
13,COCC(=O)N1CCC2(CC1)CN(Cc1nccs1)C2,> 20 µM (inactive)
14,Cc1ccccc1-c1cc(NCc2cccnc2)ncn1,> 20 µM (inactive)
15,COC(=O)N1CCC[C@@]2(CCN(C(c3ccccc3)c3ccccc3)C2)C1,> 20 µM (inactive)
16,COc1ccc(-c2nc3cnc(N4CCOCC4)nc3n(CCC#N)c2=O)cc1,> 20 µM (inactive)
17,COc1ccc(-n2c(=O)c(C)nc3cncnc32)cc1,> 20 µM (inactive)
18,Cn1cccc1C(=O)N1CCC2(CCN(Cc3ccncc3)CC2)CC1,> 20 µM (inactive)
19,O=S(=O)(c1ccccc1)N1CCC2(CCCN(c3ccncc3)C2)CC1,> 20 µM (inactive)
20,COc1ccc(-n2c(=O)c(-c3cc(F)cc(F)c3)nc3cnc(N4CCNCC4)nc32)cc1,> 20 µM (inactive)

row,SMILES,Potency
1,CS(=O)(=O)Nc1cccc(-c2ccc3ncnc(N4CCOCC4)c3c2)c1,> 20 µM (inactive)
2,CN1CCN(c2ncncc2-c2ccccc2C(F)(F)F)CC1,> 20 µM (inactive)
3,COc1ccccc1CNc1cc(-c2ccccc2C)ncn1,> 20 µM (inactive)
4,c1nc(NC2CCNCC2)c2cc(-c3ccc4c(c3)OCO4)ccc2n1,> 20 µM (inactive)
5,COc1ccc(-n2c(=O)c(C)nc3cnc(Nc4ccccc4)nc32)cc1,> 20 µM (inactive)
6,Cc1ccccc1-c1cc(N(C)Cc2ccco2)ncn1,> 20 µM (inactive)
7,COC(=O)N1CCC2(CC1)CN(C(=O)Nc1cccc(F)c1)C2,> 20 µM (inactive)
8,CC(=O)N1CCC[C@@]2(CCN(Cc3nccs3)C2)C1,> 20 µM (inactive)
9,N#CCCn1c(=O)c(-c2ccc(F)cc2)nc2cnc(Oc3cccc(Cl)c3)nc21,> 20 µM (inactive)
10,CCNc1ncc2nc(-c3cn(C)c4ccccc34)c(=O)n(Cc3cccc(OC)c3)c2n1,> 20 µM (inactive)
11,Cn1cc(-c2nc3cncnc3n(C3CC3)c2=O)c2ccccc21,> 20 µM (inactive)
12,O=C(Oc1ccccc1)N1CCC2(CCCN(c3ncccn3)C2)CC1,> 20 µM (inactive)
13,CN(C)c1ccc(-c2cncnc2N(C)Cc2ccco2)cc1,> 20 µM (inactive)
14,O=c1c(-c2cccs2)nc2cncnc2n1-c1ccccc1,18.2 µM (inactive)
15,Cc1cnc(CNc2cc(-c3ccoc3)ncn2)cn1,> 20 µM (inactive)
16,COc1cccc(Nc2ncc3nc(C)c(=O)n(CCC#N)c3n2)c1,> 20 µM (inactive)
17,O=C(Nc1cccc(F)c1)N1CCCC2(CCNCC2)C1,> 4 µM (inactive)
18,O=C(c1cc(C(F)(F)F)cc(C(F)(F)F)c1)N1CCC2(CC1)CN(Cc1ccncc1)C2,> 20 µM (inactive)
19,Cc1ccccc1-c1cc(N(C)C)ncn1,> 20 µM (inactive)
20,COCCNc1nc(-c2ccccc2C)nc2ccccc12,> 20 µM (inactive)
